The source made the active and inactive calls.
Assays:
[1] = optical density shifts of acrAB sulA E. coli – strain DRC41, OD650, 48 h, E. coli filamentation inducer project, primary screen (AID 1152); settings: higher = more signal, called active from +8 up or from −8 down;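 note: E. coli MC1000 strain DRC41 lacking acrAB efflux pump and sulA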
[2] = probe aLefty1 binding on compound microarray – biochemical, small-molecule microarray, 635/667 nm fluorescence, primary screen (AID 1153); settings: higher = more signal;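 note: score merges spot fluorescence with signal-to-noise ratio from the scanned slide images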
[3] = plasmodial surface anion channel blockers, osmotic lysis – cell-based, P. falciparum Indochina, OD700, 1 h, primary screen (AID 1154); settings: P. falciparum Indochina infected RBC osmotic lysis, higher = more signal, called active from +8 up or from −8 down
[4] = plasmodial surface anion channel blockers, osmotic lysis – cell-based, P. falciparum Indochina, OD700, 2 h, primary screen (AID 1155);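 note: lysis reports solute entry through the parasite surface anion channel PSAC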; settings: P. falciparum Indochina infected erythrocytes, higher = more signal, called active from +8 up or from −8 down
[5] = changes in parasitized red cell lysis, either direction – P. falciparum Indochina, OD700, 3 h, PSAC antagonist project, primary screen (AID 1156); settings: P. falciparum-infected erythrocytes, osmotic lysis, higher = more signal, called active from +8 up or from −8 down
[6] = plasmodial surface anion channel blockers, osmotic lysis – cell-based, P. falciparum Indochina, OD700, 18 h, primary screen (AID 1157); settings: P. falciparum Indochina infected erythrocytes, osmotic lysis OD700, 18 h; higher = more signal, called active from +8 up or from −8 down
[7] = S6 kinase pathway phospho-S6 level changes – cell-based, A549, cytoblot, luminescence, serum-stimulated, primary screen (AID 1158); settings: 5 h, higher = more signal;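 note: serum-stimulated A549 lung adenocarcinoma cells; signal is phosphorylated S6 detected by cytoblot immunostaining with HRP secondary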
[8] = molecular target: NADPH oxidase 2 (Homo sapiens) (UniProt P04839); assay: compounds shifting NOX2 Amplex Red fluorescence – cell-based, HEK293-NOX2, PMA-stimulated, NOX inhibitor project, primary screen (AID 1159); settings: 45 min, higher = more signal, called active from +8 up or from −8 down; note: test concentration not given here
Chain of NADPH oxidase 2 (Homo sapiens) (P04839 whole entry, looked up): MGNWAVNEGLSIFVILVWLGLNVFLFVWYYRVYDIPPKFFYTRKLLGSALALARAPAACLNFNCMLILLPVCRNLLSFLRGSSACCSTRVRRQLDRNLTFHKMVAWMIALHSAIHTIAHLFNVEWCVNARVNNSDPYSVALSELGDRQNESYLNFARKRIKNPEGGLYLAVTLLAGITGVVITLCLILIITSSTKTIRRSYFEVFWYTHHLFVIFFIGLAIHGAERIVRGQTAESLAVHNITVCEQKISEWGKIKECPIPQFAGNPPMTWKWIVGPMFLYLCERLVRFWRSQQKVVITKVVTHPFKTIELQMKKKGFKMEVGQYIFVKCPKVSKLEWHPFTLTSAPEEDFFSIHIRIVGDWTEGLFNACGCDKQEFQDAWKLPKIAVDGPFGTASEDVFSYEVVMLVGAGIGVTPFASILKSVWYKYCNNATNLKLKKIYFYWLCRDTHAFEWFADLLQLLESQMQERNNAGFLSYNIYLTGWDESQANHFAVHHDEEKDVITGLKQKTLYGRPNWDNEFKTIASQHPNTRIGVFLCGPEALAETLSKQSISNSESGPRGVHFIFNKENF

[9] = molecular target: NADPH oxidase 4 (Homo sapiens) (UniProt Q9NPH5); assay: compounds shifting NOX4 Amplex Red fluorescence – cell-based, HEK293-NOX4, tetracycline-induced, NOX inhibitor project, primary screen (AID 1160); settings: HEK293-NOX4, Amplex Red H2O2 fluorescence, 45 min; higher = more signal, called active from +8 up or from −8 down
Chain of NADPH oxidase 4 (Homo sapiens) (Q9NPH5 whole entry, looked up): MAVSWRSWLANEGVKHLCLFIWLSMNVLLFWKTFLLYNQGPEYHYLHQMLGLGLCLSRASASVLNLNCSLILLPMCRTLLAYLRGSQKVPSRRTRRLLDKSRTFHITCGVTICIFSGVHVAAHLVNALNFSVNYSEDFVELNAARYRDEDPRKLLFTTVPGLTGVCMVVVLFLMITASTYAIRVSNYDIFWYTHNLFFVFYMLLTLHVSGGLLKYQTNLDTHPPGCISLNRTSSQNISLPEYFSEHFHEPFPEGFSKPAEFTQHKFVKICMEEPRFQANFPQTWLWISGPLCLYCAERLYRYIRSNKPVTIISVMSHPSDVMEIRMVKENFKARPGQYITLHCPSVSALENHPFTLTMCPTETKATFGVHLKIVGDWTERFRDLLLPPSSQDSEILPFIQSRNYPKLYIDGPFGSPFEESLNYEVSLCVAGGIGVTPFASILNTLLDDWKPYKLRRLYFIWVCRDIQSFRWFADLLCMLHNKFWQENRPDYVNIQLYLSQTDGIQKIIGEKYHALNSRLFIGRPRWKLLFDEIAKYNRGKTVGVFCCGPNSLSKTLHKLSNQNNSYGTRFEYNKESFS

[10] = molecular target: NADPH oxidase 5 (Homo sapiens) (UniProt Q96PH1); assay: compounds shifting NOX5 Amplex Red fluorescence – cell-based, HEK293-NOX5, NOX inhibitor project, primary screen (AID 1161); settings: HEK293-NOX5, ionomycin, 45 min, higher = more signal
Chain of NADPH oxidase 5 (Homo sapiens) (Q96PH1 whole entry, looked up): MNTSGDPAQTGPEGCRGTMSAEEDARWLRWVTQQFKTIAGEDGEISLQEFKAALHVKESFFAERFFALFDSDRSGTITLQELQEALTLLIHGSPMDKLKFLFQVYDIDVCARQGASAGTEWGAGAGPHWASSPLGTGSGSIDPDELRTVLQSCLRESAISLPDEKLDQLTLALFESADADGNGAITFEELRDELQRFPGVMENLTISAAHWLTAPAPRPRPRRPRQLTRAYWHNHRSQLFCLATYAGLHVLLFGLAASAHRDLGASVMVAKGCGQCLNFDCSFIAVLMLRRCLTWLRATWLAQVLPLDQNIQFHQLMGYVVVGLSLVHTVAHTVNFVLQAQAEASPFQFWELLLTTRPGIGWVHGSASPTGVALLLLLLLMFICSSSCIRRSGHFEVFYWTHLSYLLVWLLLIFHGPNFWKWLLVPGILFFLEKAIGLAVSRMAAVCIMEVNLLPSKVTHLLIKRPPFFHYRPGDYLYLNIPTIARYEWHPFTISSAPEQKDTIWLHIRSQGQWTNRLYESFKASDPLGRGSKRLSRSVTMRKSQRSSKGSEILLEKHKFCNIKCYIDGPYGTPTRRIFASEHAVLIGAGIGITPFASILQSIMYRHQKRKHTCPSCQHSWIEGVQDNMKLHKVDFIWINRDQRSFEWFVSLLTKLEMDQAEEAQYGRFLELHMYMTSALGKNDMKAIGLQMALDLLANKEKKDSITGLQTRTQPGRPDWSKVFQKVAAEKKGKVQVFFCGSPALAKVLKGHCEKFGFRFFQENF

SMILES | z-score [1] | composite z-score [2] | z-score [3] | z-score [4] | z-score [5] | z-score [6] | z-score [7] | z-score [8] | z-score [9] | z-score [10]
CC1CC/C=C\[C@H]2OC34C=CCN(c5ccc6ccccc6c5)C(=O)[C@H]3N(CCCO)C(=O)[C@@H]4C2C(=O)O1 (stereo not given in full) | -0.866 (inactive) | -0.138 | 1.33 (inactive) | 0.398 (inactive) | -0.0069 (inactive) | 0.357 (inactive) | -0.0819 | 1.84 (inactive) | -1.18 (inactive) | 2.84
CC(C)C(O)C1C=CC2C(=O)N(c3ccccc3)C(=O)C2N1Nc1ccccc1 (stereo not given) | -0.471 (inactive) | -0.0163 | 1.2 (inactive) | -0.4 (inactive) | 1.33 (inactive) | -0.741 (inactive) | 0.325 | -3.32 (inactive) | -4.05 (inactive) | -6.43
C=C(C(=O)CC[C@H](OC(=O)c1ccccc1-c1ccccc1C(=O)O)c1cccc(OCCO)c1)C(C)C | -0.567 (inactive) | -0.328 | 4.87 (inactive) | 0.857 (inactive) | 2.06 (inactive) | 0.503 (inactive) | 0.0988 | 1.49 (inactive) | 0.361 (inactive) | -1.48
CCCC=C(CCC)[C@@H](NS(=O)(=O)c1ccc(C(F)(F)F)cc1)c1ccccc1 | -2.49 (inactive) | 0.379 | 0.669 (inactive) | 0.546 (inactive) | 0.248 (inactive) | 0.567 (inactive) | -0.286 | -0.832 (inactive) | -1.74 (inactive) | 2.42
CCCNC(=O)[C@@H]1c2ccccc2C(=O)N(Cc2ccc(OC(F)(F)F)cc2)[C@H]1c1ccc(CO)cc1 | 0.52 (inactive) | -0.0099 | 1.23 (inactive) | -0.146 (inactive) | 1.03 (inactive) | -0.406 (inactive) | 0.289 | -0.62 (inactive) | 0.184 (inactive) | 1.75
COc1cc2c(cc1O)C(c1ccc(CN3CCCC3)cc1)N(Cc1cc3c(cc1Br)OCO3)CC2 (stereo not given) | -2.4 (inactive) | -0.138 | 3.92 (inactive) | 0.984 (inactive) | 0.782 (inactive) | 0.526 (inactive) | 0.0637 | -3.51 (inactive) | -2.64 (inactive) | -3.57
CCOC(=O)C[C@H]1[C@H](OC(=O)c2ccc(C(=O)c3ccccc3)cc2)[C@@H](NC(=O)CC(C)C)c2cc(OCCCO)ccc2N1C(=O)c1ccccc1 | -0.804 (inactive) | -0.191 | 1.06 (inactive) | 0.966 (inactive) | -0.416 (inactive) | 0.26 (inactive) | -0.163 | 1.49 (inactive) | 0.861 (inactive) | 1.24
C=C[C@H]1C(C(=O)OCC)=CC[C@@H](c2ccccc2)N1S(=O)(=O)c1ccc(C)cc1 | -1.11 (inactive) | 0.457 | 7.17 (inactive) | 1.56 (inactive) | 0.43 (inactive) | 0.509 (inactive) | -0.518 | 0.09 (inactive) | -0.613 (inactive) | 0.14

From PubChem BioAssay
